Among all 290,000 compounds or so, about 3,100 (1.1%) were called active. The sample holds actives, similar compounds and a random draw of the others, so the mix is not that of the screen. Unmarked numbers belong to inactive results. Cut-off read from the data, not from the text of the source: active = inhibition above about 16% (passing the limit was not always enough); inactive = the rest.
target: Neuropeptides B/W receptor type 1 (Homo sapiens) (UniProt P48145); assay: GPR7 receptor antagonists, primary screen, cell-based, fluorescence, single concentration (AID 1861); details: GPR7-expressing cells, fluorescence antagonist assay; at 4.4 µM; stronger effect = higher value;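 note: cells stimulated with the agonist NPW; 0% = agonist with vehicle and 100% = vehicle without agonist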
Sequence (P48145 whole entry, looked up): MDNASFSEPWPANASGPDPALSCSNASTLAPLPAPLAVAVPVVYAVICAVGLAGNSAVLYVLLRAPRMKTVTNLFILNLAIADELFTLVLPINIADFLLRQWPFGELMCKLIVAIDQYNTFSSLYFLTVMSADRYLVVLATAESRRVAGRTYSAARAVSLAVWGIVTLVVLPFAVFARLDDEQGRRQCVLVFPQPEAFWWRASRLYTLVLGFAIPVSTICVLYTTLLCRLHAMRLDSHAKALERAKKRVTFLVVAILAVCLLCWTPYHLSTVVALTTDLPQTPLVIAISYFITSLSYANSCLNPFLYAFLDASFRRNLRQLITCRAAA

| Compound | inhibition |
| --- | --- |
| CC(=O)NC(C)c1nc2ccccc2n1Cc1ccccc1F (centres undefined) | -2.12% |
| CCN(CC)CCCNC(=O)CCn1nc(-c2ccc(Cl)cc2)ccc1=O | 11% |
| CN(C)CCOCCOc1ccc(Cl)c2ccccc12 | 14.1% |
| COc1ccc(CC(=O)NC(C)CCc2ccccc2)cc1 (centres undefined) | -6.45% |
| COc1cccc(/C=N/Nc2ccc(Cl)nn2)c1 | -14.8% |
| O=[N+]([O-])c1ccc(N(CCO)Cc2ccccc2)c([N+](=O)[O-])c1 | 23.9% (active) |
| CCOc1ccc(CN2CCC(n3nccc3NC(=O)C3CC3)CC2)cc1CO | 1.55% |
| COc1ccc(N(CC(=O)NCCSCc2cccc(Cl)c2)S(C)(=O)=O)cc1 | -4.13% |
| CCn1c(CC(=O)Nc2ccccc2)nnc1SCC(=O)N1CCOCC1 | -9.92% |
| O=C(Nc1ccccc1)c1nnsc1S(=O)(=O)c1ccc(Cl)cc1 | 42.6% (active) |
| CC(=O)Nc1ccc(S(=O)(=O)NC2Cc3ccccc3C2)cc1 | 17.6% |
| CC(Sc1nnc(COc2ccccc2)n1-c1ccccc1)C(=O)O (centres undefined) | 11% |
| COCc1ccc(C(=O)NC2CC(C)(C)Cc3c2cnn3-c2ccc(C)cc2)o1 (centres undefined) | -0.16% |
| CCOC(=O)N1CCN(S(=O)(=O)c2ccc(OC)cc2)CC1 | -0.89% |
| COc1cc(NC(=O)c2ccccc2NS(=O)(=O)c2ccc(Cl)s2)cc(OC)c1 | 26.7% (active) |
| CC(C)[C@H](NC(=O)N1CCn2c1nc1ccccc12)C(=O)NC1CC1 | -2.43% |
| C=CS(=O)c1sc(Cl)c(N2CCOCC2)c1[N+](=O)[O-] (centres undefined) | 3.73% |
| CN(C)CCNC(CC(=O)Nc1ccc(Cl)c(Cl)c1)C(=O)O (centres undefined) | -6.94% |
| CCc1nn(CC(=O)N2CCN(CC)CC2)c(=O)c2cccn12 | -11.1% |
| CCOc1ncccc1C(=O)NCCc1ccc(OC)cc1 | 24.6% (active) |

| Compound | inhibition |
| --- | --- |
| Cc1ccccc1CN1C(=O)c2ccccc2Sc2ccc(C(=O)NCCCN3CCOCC3)cc21 | 24.2% (active) |
| Cc1ccc(CNCc2ccc3c(c2)OCO3)c(C)c1 | -3.64% |
| Cc1nn(C)c(Oc2ccccc2)c1[N+](=O)[O-] | -4.53% |
| O=C(c1cc(COc2ccc(F)c(F)c2)on1)N1CCOCC1 | 1.79% |
| COc1ccc(C(CNCC(=O)Nc2ccccc2F)N(C)C)cc1 (centres undefined) | 0.06% |
| O=C(Nc1cccc(Cl)c1N1CCOCC1)c1cccnc1 | -1.34% |
| O=c1oc2ccccc2c(CNc2ccccc2)c1[N+](=O)[O-] | 6.62% |
| CC(Oc1cccc(Cl)c1)C(=O)NC1CC(C)(C)NC(C)(C)C1 (centres undefined) | -7.54% |
| CN(c1ccccc1)S(=O)(=O)c1ccc(NC(=O)COc2ccccc2)cc1 | 1.02% |
| CCOC(=O)C1CN(S(=O)(=O)c2ccc(F)cc2)C1 | -9.92% |
| OC(COc1ccc(Br)cc1)CN1CCCC1 (centres undefined) | -9.13% |
| CC(C)(C)C(=O)CN1C2=NCCN2c2ccccc21 | -10.1% |
| O=C1c2ccccc2C(=O)N1CCC(c1ccccc1)c1ccco1 (centres undefined) | -19.2% |
| Cc1cc(OC(C)C(=O)NC2CC(C)(C)NC(C)(C)C2)c2c(C)cc(=O)oc2c1 (centres undefined) | 27.1% (active) |
| COc1ccc(C2Nc3ccccc3C(=O)N2c2ccc(F)cc2)cc1Cn1nnc2ccccc21 (centres undefined) | -1.83% |
| COc1ccc(NC(=O)C2CCC(CNS(=O)(=O)c3csc(C(N)=O)c3)CC2)cc1OC (centres undefined) | 24.1% (active) |
| Cc1ccc(C)c(C(=O)N2CCC(n3nccc3NC(=O)C3CC3)CC2)c1 | -10.3% |
| Cc1c(CCC(=O)N[C@@H](CC(C)C)C(=O)O)c(=O)oc2c(C)c3oc4c(c3cc12)CCCC4 | -11.3% |
| Fc1ccccc1Cn1cnc(NC(=S)NCCc2ccccc2)n1 | 10.1% |
| CCC(Cc1ccccc1)NC(=O)C1CCCCC1 (centres undefined) | -7.32% |

| Compound | inhibition |
| --- | --- |
| CCC(=O)Nc1ccc(S(=O)(=O)Nc2c(NC)c3ccccc3oc2=O)cc1 | -6.83% |
| CC1C(=O)Nc2ccccc2N1C(=O)c1c(F)cccc1F (centres undefined) | -14.5% |
| O=C1CSC(c2ccccc2)N1c1nc(-c2ccc(Cl)cc2Cl)cs1 (centres undefined) | -0.11% |
| COc1cccc(C(=O)NNC(=O)c2cccc(F)c2)c1 | -2.7% |
| CCOCCCNCc1cc(Br)ccc1OCC | 10.1% |
| CC1CN(C(=O)CCC(=O)NCCCN2CCC(Cc3ccccc3)CC2)c2cc(Cl)ccc2O1 (centres undefined) | 25.7% (active) |
| C/C(=N\NC(=O)c1cc2c(s1)CCC(C)C2)c1cccnc1 (centres undefined) | -6.07% |
| O=C(NC1CCCC1)C(c1ccco1)N(C(=O)c1csnn1)c1ccccc1 (centres undefined) | -7.05% |
| COc1ccc2oc(=N)c(C(=O)Nc3ccc(Br)cc3)cc2c1 | -2.95% |
| OC(COc1ccc2ccccc2c1)CN1CCOCC1 (centres undefined) | -2.78% |
| C=CCn1c(CNC(=O)c2ccco2)nnc1SCC(=O)c1ccc(OC)cc1 | -0.25% |
| Cc1ccccc1NC(=S)NC(=O)Cc1ccc(Cl)cc1 | 56.5% (active) |
| Cc1ccc(NC(=O)CN2CCC3(O)CCCCC3C2c2ccc3c(c2)OCO3)c(C)c1 (centres undefined) | 21.5% (active) |
| CN(C)S(=O)(=O)N1CCC(Oc2cccc(C(=O)NCCCC3CCCC3)c2)CC1 | 34.4% (active) |
| O=C(O)CN1CCN(C(c2ccccc2)c2ccccc2)CC1 | -8.01% |
| COc1ccc(C(=O)NC2CC2)cc1OC1CCN(Cc2cnn(C)c2)CC1 | 0.96% |
| Cc1cccc(-n2c(SCC(=O)Nc3cccc(S(=O)(=O)NC4=NCCCCC4)c3)nc3ccccc3c2=O)c1C | 27.4% (active) |
| CS(=O)(=O)Nc1cccc(C2=NN(S(=O)(=O)c3ccccc3)C(c3cccs3)C2)c1 (centres undefined) | 30% (active) |
| COC(=O)c1c(NC(=O)c2ccc(S(=O)(=O)N3CCOCC3)cc2)sc2c1CCN(C(C)C)C2 | -0.58% |

Reference: PubChem BioAssay AID1861 (The Scripps Research Institute Molecular Screening Center, 2009)
